Experimental findings from PMC12820563, “FoxP3 forms a head-to-head dimer in vivo and stabilizes its multimerization on adjacent microsatellites” are described below.

In all, about 16,000 sequences were measured (“rpm ratio (pull-down/input)”: median about 0.94, highest 2% from about 1.7 on). Many of the other results were omitted from the sample, so the highest values are more common in it than they were.

This test concerns the target T1, MBP-FoxP1dN (Mus musculus, UniProt P58462 326-579).
T1 sequence: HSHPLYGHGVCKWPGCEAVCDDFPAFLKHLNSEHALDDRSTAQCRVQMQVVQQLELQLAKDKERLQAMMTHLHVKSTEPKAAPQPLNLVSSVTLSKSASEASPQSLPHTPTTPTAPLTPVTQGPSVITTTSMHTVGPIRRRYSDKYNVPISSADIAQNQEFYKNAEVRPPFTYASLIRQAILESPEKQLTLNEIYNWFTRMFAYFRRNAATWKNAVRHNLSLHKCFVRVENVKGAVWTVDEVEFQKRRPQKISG
The test can be described thus: PD-seq (MBP pull-down with sequencing); 20 mM Tris-HCl pH 7.5, 100 mM NaCl, 1.5 mM MgCl2, 0.4 uM protein, 0.1 uM dsDNA library, 30 min, room temperature, amylose pull-down; high values mean tight binding. Particulars: protein: recombinant; tags: His6-MBP; chain copies: 2; dsDNA, one strand shown. A digest of the protocol: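 Binding is reads-per-million enrichment of pull-down over input, with replicates pooled. It comes from 30 min room-temperature incubation in Tris pH 7.5 buffer with NaCl and MgCl2 of 0.4 µM His6-MBP-tagged, N-terminally truncated mouse FoxP3 or FoxP1 fragment from E. coli with 0.1 µM Klenow-filled degenerate double-stranded DNA library, followed by amylose resin capture, three washes and Illumina sequencing of the released DNA.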
As for “GATGATTGTTCTCCCAGCTGATGAATTGATTCACTCGAGTAAACAAATTTTCCTAATCTTTCTGTTCAAGCGCCATCTAC”, the binding signal was 1.03 RPM ratio (pull-down/input). With “GATGATTGTTCTCCCAGCTGATGAATTTTCCACTTCGAGTAAACAAATTTTCCTAATCTTTCTGTTCAAGCGCCATCTAC” the figure was 0.903 RPM ratio (pull-down/input). With “GATGATTGTTCTCCCAGCTGATGAATTCTCCCAATCGAGTAAACAAATTTTCCTAATCTTTCTGTTCAAGCGCCATCTAC” the figure was 0.958 RPM ratio (pull-down/input); with “GATGATTGTTCTCCCAGCTGATGAATTCTGTTTTTCGAGTAAACAAATTTTCCTAATCTTTCTGTTCAAGCGCCATCTAC”, 1.99 RPM ratio (pull-down/input); with “GATGATTGTTCTCCCAGCTGATGAATTGTTTGGTTCGAGTAAACAAATTTTCCTAATCTTTCTGTTCAAGCGCCATCTAC”, 1.81 RPM ratio (pull-down/input). In the case of “GATGATTGTTCTCCCAGCTGATGAATTTCAAACATCGAGTAAACAAATTTTCCTAATCTTTCTGTTCAAGCGCCATCTAC” it was 1.18 RPM ratio (pull-down/input); in that of “GATGATTGTTCTCCCAGCTGATGAATTTACATCCTCGAGTAAACAAATTTTCCTAATCTTTCTGTTCAAGCGCCATCTAC”, 1.26 RPM ratio (pull-down/input); in that of “GATGATTGTTCTCCCAGCTGATGAATTCGCAAATTCGAGTAAACAAATTTTCCTAATCTTTCTGTTCAAGCGCCATCTAC”, 0.933 RPM ratio (pull-down/input). Take “GATGATTGTTCTCCCAGCTGATGAATTCGGACCCTCGAGTAAACAAATTTTCCTAATCTTTCTGTTCAAGCGCCATCTAC”: the binding signal was 0.79 RPM ratio (pull-down/input). With “GATGATTGTTCTCCCAGCTGATGAATTGTTTCTTTCGAGTAAACAAATTTTCCTAATCTTTCTGTTCAAGCGCCATCTAC” the figure was 1.58 RPM ratio (pull-down/input); with “GATGATTGTTCTCCCAGCTGATGAATTTGTTTGATCGAGTAAACAAATTTTCCTAATCTTTCTGTTCAAGCGCCATCTAC”, 1.47 RPM ratio (pull-down/input). Take “GATGATTGTTCTCCCAGCTGATGAATTTATTTGATCGAGTAAACAAATTTTCCTAATCTTTCTGTTCAAGCGCCATCTAC”: the binding signal is 1.2 RPM ratio (pull-down/input). With “GATGATTGTTCTCCCAGCTGATGAATTTGCATGATCGAGTAAACAAATTTTCCTAATCTTTCTGTTCAAGCGCCATCTAC” the figure was 1.05 RPM ratio (pull-down/input); with “GATGATTGTTCTCCCAGCTGATGAATTCCTAAAATCGAGTAAACAAATTTTCCTAATCTTTCTGTTCAAGCGCCATCTAC”, 0.966 RPM ratio (pull-down/input). In the case of “GATGATTGTTCTCCCAGCTGATGAATTATTAATTTCGAGTAAACAAATTTTCCTAATCTTTCTGTTCAAGCGCCATCTAC” it was 1.34 RPM ratio (pull-down/input); in that of “GATGATTGTTCTCCCAGCTGATGAATTGTAAATATCGAGTAAACAAATTTTCCTAATCTTTCTGTTCAAGCGCCATCTAC”, 2.72 RPM ratio (pull-down/input); in that of “GATGATTGTTCTCCCAGCTGATGAATTGCTGTTTTCGAGTAAACAAATTTTCCTAATCTTTCTGTTCAAGCGCCATCTAC”, 2.45 RPM ratio (pull-down/input). In the case of “GATGATTGTTCTCCCAGCTGATGAATTATTGTTATCGAGTAAACAAATTTTCCTAATCTTTCTGTTCAAGCGCCATCTAC” it was 2.83 RPM ratio (pull-down/input).

Turning to “GATGATTGTTCTCCCAGCTGATGAATTGTTTTTGTCGAGTAAACAAATTTTCCTAATCTTTCTGTTCAAGCGCCATCTAC”, the binding signal was 2.31 RPM ratio (pull-down/input). With “GATGATTGTTCTCCCAGCTGATGAATTACATATATCGAGTAAACAAATTTTCCTAATCTTTCTGTTCAAGCGCCATCTAC” the figure was 1.34 RPM ratio (pull-down/input); with “GATGATTGTTCTCCCAGCTGATGAATTCTAATCCTCGAGTAAACAAATTTTCCTAATCTTTCTGTTCAAGCGCCATCTAC”, 0.781 RPM ratio (pull-down/input); with “GATGATTGTTCTCCCAGCTGATGAATTTTTGCTTTCGAGTAAACAAATTTTCCTAATCTTTCTGTTCAAGCGCCATCTAC”, 1.83 RPM ratio (pull-down/input). For “GATGATTGTTCTCCCAGCTGATGAATTCGTGTTTTCGAGTAAACAAATTTTCCTAATCTTTCTGTTCAAGCGCCATCTAC”, the binding signal is 2.29 RPM ratio (pull-down/input). On to “GATGATTGTTCTCCCAGCTGATGAATTGGCTTAGTCGAGTAAACAAATTTTCCTAATCTTTCTGTTCAAGCGCCATCTAC”, for which the binding signal is 0.844 RPM ratio (pull-down/input). With “GATGATTGTTCTCCCAGCTGATGAATTCGAAGGATCGAGTAAACAAATTTTCCTAATCTTTCTGTTCAAGCGCCATCTAC” the figure was 0.845 RPM ratio (pull-down/input); with “GATGATTGTTCTCCCAGCTGATGAATTAAAACATTCGAGTAAACAAATTTTCCTAATCTTTCTGTTCAAGCGCCATCTAC”, 1.4 RPM ratio (pull-down/input). In the case of “GATGATTGTTCTCCCAGCTGATGAATTCTGTTAGTCGAGTAAACAAATTTTCCTAATCTTTCTGTTCAAGCGCCATCTAC” it was 1.29 RPM ratio (pull-down/input). In the case of “GATGATTGTTCTCCCAGCTGATGAATTTTGGTATTCGAGTAAACAAATTTTCCTAATCTTTCTGTTCAAGCGCCATCTAC” it was 1.06 RPM ratio (pull-down/input); in that of “GATGATTGTTCTCCCAGCTGATGAATTCTTTCAATCGAGTAAACAAATTTTCCTAATCTTTCTGTTCAAGCGCCATCTAC”, 0.972 RPM ratio (pull-down/input). For the sequence “GATGATTGTTCTCCCAGCTGATGAATTTATTTCTTCGAGTAAACAAATTTTCCTAATCTTTCTGTTCAAGCGCCATCTAC”, the binding signal was 1.29 RPM ratio (pull-down/input). In the case of “GATGATTGTTCTCCCAGCTGATGAATTTTCTAATTCGAGTAAACAAATTTTCCTAATCTTTCTGTTCAAGCGCCATCTAC” it was 1.05 RPM ratio (pull-down/input); in that of “GATGATTGTTCTCCCAGCTGATGAATTATTGTGGTCGAGTAAACAAATTTTCCTAATCTTTCTGTTCAAGCGCCATCTAC”, 1.51 RPM ratio (pull-down/input). With “GATGATTGTTCTCCCAGCTGATGAATTTAGCTCCTCGAGTAAACAAATTTTCCTAATCTTTCTGTTCAAGCGCCATCTAC” the figure was 0.946 RPM ratio (pull-down/input); with “GATGATTGTTCTCCCAGCTGATGAATTCCATGTGTCGAGTAAACAAATTTTCCTAATCTTTCTGTTCAAGCGCCATCTAC”, 0.939 RPM ratio (pull-down/input); with “GATGATTGTTCTCCCAGCTGATGAATTATTATGTTCGAGTAAACAAATTTTCCTAATCTTTCTGTTCAAGCGCCATCTAC”, 1.69 RPM ratio (pull-down/input).

With “GATGATTGTTCTCCCAGCTGATGAATTATTTATTTCGAGTAAACAAATTTTCCTAATCTTTCTGTTCAAGCGCCATCTAC”, the binding signal was 2.06 RPM ratio (pull-down/input).
